PHOSPHO1 inh: PHOSPHO1 (human) inhibition. Q8TCT1. recombinant PHOSPHO1, absorbance phosphatase assay. inhibition, % at 13.3 µM. 290,000 compounds, 1.1% hits. AID 1565; in the data active = inhibition above about 60%
Target sequence (Q8TCT1 whole entry, looked up): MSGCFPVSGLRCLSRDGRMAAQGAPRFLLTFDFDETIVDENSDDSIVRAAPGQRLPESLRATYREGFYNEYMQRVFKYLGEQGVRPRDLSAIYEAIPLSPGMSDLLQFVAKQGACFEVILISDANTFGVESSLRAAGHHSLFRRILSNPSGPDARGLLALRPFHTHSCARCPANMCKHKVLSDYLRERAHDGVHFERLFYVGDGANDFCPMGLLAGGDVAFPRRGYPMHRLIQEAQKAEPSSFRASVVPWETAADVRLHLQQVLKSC
TPT1 inh: inhibitors of Candida albicans tRNA 2'-phosphotransferase TPT1. recombinant caTPT1, FP RNA substrate dephosphorylation. inhibition, % at 5 µM. 300,000 compounds, 0.81% hits;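 active = inhibition above the mean of all tested compounds plus 3 SD, set per screening campaign, cut at about 24% in these data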
Platelet DG rel: modulates dense granule release in human platelets | human platelet-rich plasma, SFLLRN dense granule ATP release, luminescence | inhibition, %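 (compounds screened at 7.5 µM in platelet-rich plasma)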 | 300,000 compounds, 0.22% hits | AID 1663;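 active = mean replicate score, as percent of positive control, at or above 50; inconclusive = mean below 50 but at least one replicate at or above 50; inactive = mean and every replicate below 50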
SKKanGAS inh: SKKanGAS growth inhibition; S. pyogenes SKKanGAS, kanamycin growth, BacTiter-Glo, 6 h; inhibition, % at 7.5 µM; 300,000 compounds, 1.3% hits;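 active = mean replicate score, as percent of positive control median, at least 50; inconclusive = mean below 50 but one replicate at or above 50; inactive = mean and every replicate below 50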;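 also: strain carries kanamycin resistance gene driven by streptokinase promoter and grows in 40 µg/ml kanamycin; loss of luminescence reflects streptokinase promoter inhibition or plain growth inhibition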
WT yeast gro inh: growth inhibition of WT yeast, mitochondrial fusion screen. mitochondrial fusion phenotypic screen, WT strain. inhibition, % at 10 µM. 190,000 compounds, 2.1% hits; in the data active = inhibition above about 58%; tested in S. cerevisiae
Rtt109 HAT inh: blocks Candida albicans Rtt109/Vps75 acetyltransferase activity | Q5AAJ8 | purified Rtt109/Vps75, ThioGlo CoA-SH fluorescence, 4 h | inhibition, % at 34.9 µM | 330,000 compounds, 0.16% hits | AID 540336;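 active = inhibition of at least 50% in every replicate; inconclusive = best replicate reaches 50% inhibition but some replicates fall short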
Target sequence (Q5AAJ8 whole entry, looked up): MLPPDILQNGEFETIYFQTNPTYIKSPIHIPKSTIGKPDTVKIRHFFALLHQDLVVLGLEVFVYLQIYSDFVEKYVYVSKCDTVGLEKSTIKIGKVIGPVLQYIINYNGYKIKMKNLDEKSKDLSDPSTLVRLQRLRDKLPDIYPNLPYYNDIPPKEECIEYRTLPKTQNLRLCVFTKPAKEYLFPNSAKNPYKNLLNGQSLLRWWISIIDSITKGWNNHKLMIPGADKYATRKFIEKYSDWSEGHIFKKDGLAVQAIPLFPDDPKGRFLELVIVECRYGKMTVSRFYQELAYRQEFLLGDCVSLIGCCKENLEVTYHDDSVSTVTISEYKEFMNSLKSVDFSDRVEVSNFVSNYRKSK
A number is an active result; i = inactive; ? = inconclusive; nt = no result shown. Only some compounds are listed: those with a hit (about 3.9% of all), similar ones and a draw of the others.

SMILES	PHOSPHO1 inh	TPT1 inh	Platelet DG rel	SKKanGAS inh	WT yeast gro inh	Rtt109 HAT inh
O=C(c1ccc2c(c1)OCO2)N(Cc1cccs1)C1(C(=O)NC2CCCCC2)CCCCC1	i	i	i	i	62.1	i
Cc1nn(CC(=O)OCC(=O)Nc2cccc(S(N)(=O)=O)c2)c(C)c1[N+](=O)[O-]	nt	nt	nt	nt	nt	i
Cc1c(N(C)C(=O)COc2ccc3ccccc3c2)c(=O)n(-c2ccccc2)n1C	i	i	i	i	nt	i
Fc1ccc(CSc2nnc(-c3ccncc3)o2)cc1	i	i	i	i	i	i
COc1ccc(N2CCN(C(=O)CSc3nnc(-c4ccc5[nH]c(C)c(C)c5c4)o3)CC2)cc1	63.6	i	i	i	i	nt
Cc1cccc(C=NOCCc2ccccc2)n1	nt	nt	nt	nt	nt	i
CCN1CCN(c2nc3c(C)cccn3c(=O)c2/C=C(\C#N)C(=O)NCCOC)CC1	i	i	i	i	nt	i
CC(=O)NC12CC3CC(C1)CC(C(=O)Nc1nc4ccc(S(C)(=O)=O)cc4s1)(C3)C2	i	i	i	i	nt	i
Oc1ccccc1-c1n[nH]c(=S)n1Cc1ccccc1	nt	i	i	i	nt	i
CCc1ccccc1OCC(=O)Nc1cccc(S(=O)(=O)NC2=NCCC2)c1	nt	nt	nt	nt	nt	i
Cc1nn(C)cc1/C=C/C(=O)c1ccccc1	i	i	i	i	i	i
O=C(N=Nc1c(O)[nH]c2ccc(Br)cc12)c1cc(-c2cccs2)nc2ccccc12	i	nt	i	i	i	i
CC1CCN(S(=O)(=O)c2cn(CC(=O)N3CCN(c4cccc(C(F)(F)F)c4)CC3)cn2)CC1	i	i	i	i	nt	i
C=CCN(CC(=O)Nc1cccnc1)S(=O)(=O)c1ccc(Cl)cc1	nt	nt	nt	nt	nt	i
Cc1c(C(=O)N2CCC(C)CC2)sc2ncnc(N(C)c3ccccc3)c12	i	i	i	i	88	i
C=C(C)[C@@H]1CC=C(CN2CCC(N3CCC(C(=O)N4CCCC4)CC3)CC2)CC1	i	i	i	i	i	i
CCOC(=O)N1CCC(N2C(=O)c3ccc(C(=O)NCCC(C)C)cc3C2=O)CC1	i	i	i	i	nt	i
Cc1cccc(NC(=O)c2ccc(N3CCCCC3)c([N+](=O)[O-])c2)n1	i	i	i	i	78.1	i
O=C(CCn1nnnc1CN1CCOCC1)N1CCC(c2ccccc2F)C1 (centres undefined)	i	i	i	i	nt	i
Oc1cccc(NC(=S)N=Nc2c(O)[nH]c3ccc(Br)cc23)c1	i	i	i	89	nt	i
Cc1cc(C(=O)N/N=C/c2cccc([N+](=O)[O-])c2)c2ccccc2n1	i	i	i	i	i	i
CC(C)n1c(O)c(/C=C2\C=Nc3ccccc32)sc1=Nc1ccccc1	i	i	i	i	i	nt
N#Cc1cccc(NC(=O)Cn2cnc(S(=O)(=O)N3CCOCC3)c2)c1	i	i	i	i	nt	i
O=C(Nc1ccc(F)cc1F)N1CCCC(c2nc(-c3ccc(F)cc3)no2)C1 (centres undefined)	i	i	i	i	i	64
OC[C@H]1O[C@@H](n2cnc3c(NC4CCCC4)nc(Cl)nc32)[C@H](O)[C@@H]1O	nt	i	nt	nt	nt	i
SMILES	PHOSPHO1 inh	TPT1 inh	Platelet DG rel	SKKanGAS inh	WT yeast gro inh	Rtt109 HAT inh
CCOC(=O)C1Nc2ccc(Br)cc2C2C=CCC12 (centres undefined)	i	i	i	i	nt	i
CC(C)(C)c1ccc(Cn2c(=N)n(CC(O)c3ccco3)c3ccccc32)cc1 (centres undefined)	i	i	i	i	59.0	i
CC(C)Cn1cnc2c1c(=O)n(CC(=O)NC(=O)NC(C)(C)C)c(=O)n2Cc1ccccc1	i	i	i	i	nt	i
O=[N+]([O-])c1cc(C(F)(F)F)ccc1NCCNC(=S)Nc1ccc(Cl)cc1	i	i	i	73.0	i	i
CCOC(=O)c1cc(-c2cccs2)nc2c1c(C)nn2-c1ccccn1	i	i	i	58	69	i
O=C(Nc1nnc(SCCC2OCCO2)s1)C1CC(=O)N(c2ccc(F)cc2)C1 (centres undefined)	i	i	i	54	nt	i
Cc1cccc(OCC(=O)Nc2ccc3nc(C)sc3c2)c1	i	i	i	i	59.4	i
O=C(Nc1ccc(Nc2ccncc2)cc1)c1ccc(Nc2ccnc3ccc([N+](=O)[O-])cc23)cc1[N+](=O)[O-]	i	i	i	54	nt	i
O=C(Nc1nnc(-c2ccc3c(c2)CCCC3)o1)c1c(F)cccc1F	i	i	i	95	i	i
Nc1ncnc2c1ncn2[C@@H]1O[C@H](COP(=O)(O)O)[C@@H](O)[C@H]1O	i	i	83.1	i	nt	i
Nc1[nH][nH]c(=O)c1N=Nc1cccc(Cl)c1	i	i	i	i	i	i
Cc1cccc(NC(=O)C2C(c3ccccc3)C2(Cl)Cl)c1 (centres undefined)	i	i	i	i	63.6	i
FC(F)(F)c1cccc(-n2cccc2/C=N/n2cnnc2)c1	94	i	i	i	i	i
CCCCCCCCC(=O)NNC(=O)c1c(O)c2ccccc2n(CCC)c1=O	i	i	i	117	i	i
Cc1nc2c(ccc3nc(NC(=O)C4CC4)sc32)s1	61.5	i	i	i	i	i
CCNC(=O)C(C)Sc1ccc(Cl)cc1 (centres undefined)	i	i	i	i	i	i
CCN(CC)c1ncccc1C(=O)NCc1cccs1	i	i	i	i	i	nt
Cc1cc(N/N=C/c2cccc([N+](=O)[O-])c2)nc(-n2nc(C)cc2C)n1	i	i	i	i	nt	i
CCOc1ccc(S(=O)(=O)n2nc(C)c(S(=O)(=O)N3CCOCC3)c2C)cc1	i	i	i	i	nt	i
COc1ccccc1C(=O)COC(=O)CN1C(=O)C2CC=CCC2C1=O (centres undefined)	nt	i	i	i	nt	i
CC1CCc2[nH]c3ccc(C(=O)N4CCCC(C(F)(F)F)C4)cc3c2C1 (centres undefined)	nt	i	i	i	nt	i
Cc1c(C(=O)N2CCCC2)sc(NC(=O)c2ccc(Cl)cc2)c1C#N	i	i	58.2	i	i	i
NC(=O)c1ccc(NC(=O)CCN2C(=O)c3ccccc3C2=O)cc1	i	i	i	i	nt	i
Cc1ccc(S(=O)(=O)CNC(=O)c2ccccc2)cc1	i	i	i	i	i	i
Cc1ccccc1NS(=O)(=O)c1ccc(C)c(C(=O)N2CCOCC2)c1	i	i	i	52	nt	i
SMILES	PHOSPHO1 inh	TPT1 inh	Platelet DG rel	SKKanGAS inh	WT yeast gro inh	Rtt109 HAT inh
CCCCOc1ccc(C(=O)NCC(=O)NC(C)CCc2ccccc2)cc1 (centres undefined)	i	nt	i	i	nt	i
CC(=O)OCC1=C(C(=O)O)N2C(=O)C(NC(=O)c3ccc(F)cc3)C2SC1 (centres undefined)	i	i	i	90.3	i	i
Cc1ccc(-c2nnc(SCc3ccccc3F)o2)cc1	i	i	i	i	59.9	i
O=C(N/N=C/c1cc([N+](=O)[O-])cc(Br)c1O)C12CC3CCC(CC(C3)C1)C2	i	i	i	50.8	nt	i
COc1ccc(N(C(C)=O)S(=O)(=O)c2cccs2)cc1	i	i	nt	i	i	i
COC(=O)c1ccc(C(=O)NC2CCSc3ccccc32)cc1 (centres undefined)	i	i	i	i	nt	i
CN(C)c1ncnc2c1NC1=C(S2)C(=NCCCC(=O)O)CC(C)(C)C1	87	i	i	i	i	i
O=C(CSc1ncn[nH]1)NCc1ccc(Cl)cc1	i	i	i	i	nt	i

Assay outcomes: PubChem, several laboratories
